From PubChem BioAssay
TDP1 inh = TDP1 (human) enzyme inhibition; Potency, µM (doses to about 130 µM), usual class: inhibitors; recombinant TDP1, AlphaScreen DNA substrate cleavage; Q9NUW8; 350,000 tested, 0.28% active; note: nearly all actives have a fitted effect of over 40% in size
Target sequence (Q9NUW8 whole entry, looked up): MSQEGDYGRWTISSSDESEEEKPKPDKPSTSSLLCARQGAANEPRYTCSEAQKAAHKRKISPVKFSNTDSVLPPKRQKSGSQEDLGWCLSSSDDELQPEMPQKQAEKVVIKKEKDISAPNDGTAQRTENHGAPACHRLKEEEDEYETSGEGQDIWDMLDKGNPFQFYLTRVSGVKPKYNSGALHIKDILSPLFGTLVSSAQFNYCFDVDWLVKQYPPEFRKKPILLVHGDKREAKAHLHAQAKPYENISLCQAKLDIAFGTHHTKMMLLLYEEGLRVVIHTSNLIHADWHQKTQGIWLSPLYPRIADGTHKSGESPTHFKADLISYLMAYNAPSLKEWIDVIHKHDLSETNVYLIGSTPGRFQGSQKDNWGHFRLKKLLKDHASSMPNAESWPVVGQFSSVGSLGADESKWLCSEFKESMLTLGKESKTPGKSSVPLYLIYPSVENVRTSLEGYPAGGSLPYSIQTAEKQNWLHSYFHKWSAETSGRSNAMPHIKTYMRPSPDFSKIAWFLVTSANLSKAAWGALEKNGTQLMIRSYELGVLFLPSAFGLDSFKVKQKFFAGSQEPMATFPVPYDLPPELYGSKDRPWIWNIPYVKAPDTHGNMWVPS
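Signal: AlphaScreen proximity between streptavidin donor and anti-FITC acceptor beads on intact substrate. Reaction: Tdp1 1 nM, substrate 15 nM final, 5 min RT after 15 min compound preincubation.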
TDP1 cell CPT = growth inhibition of DT40 Tdp1-/-;hTDP1 cells with camptothecin (screen for TDP1 inhibitors); chicken DT40 Tdp1-/-;hTDP1 cells + 20 nM CPT, ATP luminescence, 48 h; Potency, µM (top dose mostly 46.2 µM), actives largely listed as inhibitors; 420,000 tested, 12% active; note: nearly all actives have a fitted effect of over 55% in size
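Cell growth measured by CellTiter-Glo luminescence after a minimum 48 h, 37 C compound exposure with 20 nM CPT in Tdp1-knockout DT40 cells stably expressing hTDP1, seeded 400/well; qHTS titration format.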
CtBP-E1A inh = CtBP/E1A binding inhibition. 340,000 tested, 0.49% active. activity change, % (test concentration not listed). AID 651724. AlphaScreen GST-E1A/His-CtBP binding, 1536-well; stronger effect = lower value; in the data active = activity change below about -65%; inconclusive = mostly about -30% to -63%
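GST-E1A and His-tagged CtBP (125 nM each as 5X stock) were preincubated with pin-transferred compound for 2 h at 37 °C in the dark, then glutathione donor and nickel acceptor beads were added for 1 h before AlphaScreen reading.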
DT40 TDP1 no CPT = qHTS for Inhibitors of human tyrosyl-DNA phosphodiesterase 1 (TDP1): qHTS in cells in absence of CPT | DT40 Tdp1-/- hTDP1 cells, no CPT, ATP luminescence, 48 h | Potency, µM (series often up to 46.2 µM), usual class: inhibitors | 420,000 tested, 15% active | AID 686978, 2013; note: nearly all actives have a fitted effect of over 55% in size
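A cellular qHTS used chicken DT40 cells lacking endogenous Tdp1 but carrying stably transfected human TDP1. Compounds were applied without camptothecin, and cell growth kinetics were judged by ATP-dependent luminescence after ≥48 hr.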
IL1B secr inh = inhibitors of inflammasome signaling (IL-1 beta secretion) | THP-1 LPS/ATP IL-1B secretion, AlphaLISA, 16 h; stronger effect = lower value | activity change, % at 57.5 µM | 360,000 tested, 4.7% active; in the data active = activity change below about -50%; inconclusive = mostly about -30% to -49%
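Secreted IL-1B measured by AlphaLISA bead assay after 16 h compound exposure of THP-1 cells; compounds (final up to 57.5 uM) added 1 h before LPS (250 ng/mL) and ATP (1.25 mM) stimulation; lower signal means less secretion.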
Six1-Eya2 blk = blocks human Six1 binding to Eya2. Q15475+O00167. activity change, % (test concentration not listed). 360,000 tested, 0.56% active. AID 651725. AlphaScreen GST-Six1/His-Eya2 binding, biochemical; stronger effect = lower value; in the data active = activity change below about -65%; inconclusive = mostly about -30% to -63%
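Compounds are tested against tagged Six1 and Eya2 proteins bridged by glutathione donor and nickel acceptor beads; after a one-hour incubation at 37 °C without light, AlphaScreen emission is recorded.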
A number is an active result; 0 = inactive; ? = inconclusive; - = no result given; ! = not active in a repeat. The list is not random: actives were taken first. Their share in the collection is about 18%. Unless noted, calls come from the whole dose curve; as a rule, active = well fitted curve in the direction sought with a large enough effect; inconclusive = small, poorly fitted or top-dose-only effect, or another doubt; inactive = no such curve, though single readings can be large; an effect the other way counts as inactive or inconclusive.

SMILES	TDP1 inh	TDP1 cell CPT	CtBP-E1A inh	DT40 TDP1 no CPT	IL1B secr inh	Six1-Eya2 blk
COc1ccc(C(C)(O)c2nc(-c3ccc(OC)c(OC)c3)cs2)cc1 (stereo not drawn)	-	23µM	0	?	0	0
O=c1c(-c2ccccc2)nc2ccccc2n1C(c1ccccc1)c1nc2ccccc2[nH]1 (stereo not drawn)	-	0	0	0	-53.5	0
CCOC(=O)c1cccc(NC(=O)C2CCC(CNc3c(N4CCOCC4)c(=O)c3=O)CC2)c1 (stereo not drawn)	0	0	0	0	0	0
CCCCC(C)Sc1nc2c([nH]1)c(=S)n(C)c(=O)n2C (stereo not drawn)	-	3.66µM	0	5.17µM	-99.2	0
COc1cccc(CNC(=O)c2ccc(NC(=O)N3CC(C)Sc4ccccc43)cc2)c1 (stereo not drawn)	0	18µM	-	15µM	-	-
CCN(CC)S(=O)(=O)c1cccc(C(=O)N[C@H](C(=O)OCC(N)=O)C(C)C)c1	0	0	0	0	0	0
Cc1nc2ccccc2nc1SCC(=O)N1CCC(C)CC1	0	?	0	?	0	0
Cc1cccc(C(=O)O[C@@H]2[C@H](Cc3ccccc3)NS(=O)(=O)[C@H]3C[C@@H]4C=C[C@]23O4)c1	0	?	0	23.1µM	0	0
Cc1ccc(NC(=O)CNC(=O)c2ccc(C(C)(C)C)cc2)cc1S(=O)(=O)N1CCOCC1	0	?	0	?	0	0
Cc1cc(C)cc(NC(=O)CN2C(=O)COc3ccc(S(=O)(=O)Nc4ccccc4)cc32)c1	0	0	-	0	-	-
CCN(CC)CCCC(C)Nc1nccc2c(Cl)cccc12 (stereo not drawn)	-	21µM	0	?	?	0
COc1ccc(OC)c(CCNc2nccn(-c3ccc(C)c(C)c3)c2=O)c1	0	15µM	-	21µM	-	-
CC(CNC(=O)CN1C(=O)NC2(CCCCC2)C1=O)c1ccccc1 (stereo not drawn)	0	0	0	0	0	0
O=C(N/N=C/c1c(O)ccc2ccccc12)c1ccc[n+](CCO)c1	0	29µM	-90	?	0	-91
S=C(NCc1cccs1)Nc1cccc(Cl)c1	0	0	0	?	0	0
COc1cccc(N(C(=O)Cn2nnc(-c3ccc(C)o3)n2)C(C(=O)NC(C)(C)C)c2cccs2)c1 (stereo not drawn)	0	0	0	0	0	0
CCCCn1c(C(C)O)nc2ccccc21 (stereo not drawn)	0	0	0	0	0	0
Cc1[nH]c(=S)c(C#N)c(-c2ccccc2)c1C(=O)Nc1ccccc1	0	0	0	0	0	0
COc1ccc(S(=O)(=O)N(C)CC(=O)NC2CCCC2)cc1OC	0	0	0	0	0	0
COc1ccc(-n2cnc3cc(NS(=O)(=O)c4ccccc4)ccc32)cc1	0	?	0	21µM	0	0
CN(C)c1ccc(/C=C/c2ccnc3ccccc23)cc1Cl	-	?	-	10µM	-	-
COc1ccc(NC(=O)Nc2nnc(SCC(=O)Nc3cccc(C)c3C)s2)cc1	0	18µM	-	7.3µM	-	-
CCOC(=O)c1oc2c(c1C)/C(=N/O)CCC2	0	0	0	0	0	-83.1
CN1CCCC(n2nc(Cc3ccc(Cl)cc3)c3ccccc3c2=O)CC1 (stereo not drawn)	0	13µM	0	21µM	?	0
Cc1ccc(O)c(N=Cc2sc3ccccc3c2Cl)c1	0	?	0	?	0	0
SMILES	TDP1 inh	TDP1 cell CPT	CtBP-E1A inh	DT40 TDP1 no CPT	IL1B secr inh	Six1-Eya2 blk
Cc1noc(C)c1CN(C(=S)NC1CC1)c1ccccc1	0	0	0	0	0	0
O=C(Nc1ccc(O)c2c(=O)cc(-c3ccccc3Cl)oc12)c1cccc(Cl)c1	0	?	0	0	0	0
Cc1cccc(Nc2nnc(SCC(=O)Nc3ncc(C(F)(F)F)cc3Cl)s2)c1C	0	?	0	?	0	0
O=C(CN(Cc1ccc(F)cc1)C(=O)CNS(=O)(=O)c1ccc(F)cc1)NCC1CCCO1 (stereo not drawn)	-	0	0	0	0	0
Cc1ccc(C(O)c2ncc(-c3cccc4ccccc34)[nH]2)cc1F (stereo not drawn)	-	?	0	?	0	0
CCOc1ccc(S(=O)(=O)N2CCCC(C(=O)NCC3CCCO3)C2)cc1Cl (stereo not drawn)	0	?	0	?	0	0
Cc1cn([C@H]2C[C@H](O)[C@@H](/C=C/C(=O)NCc3cccc4ccccc34)O2)c(=O)[nH]c1=O	-	0	0	0	0	0
COC(=O)CCC(=O)Nc1sc2c(c1C#N)CCCC2	0	4.6µM	0	4.6µM	0	0
O=C(CCSc1nc(-c2ccco2)cc(C(F)(F)F)n1)N1CCN(c2ccccc2)CC1	0	?	0	21µM	0	0
Cc1ccc(/C(N)=N/OC(=O)Cc2cccc3ccccc23)cc1	0	0	0	?	0	0
CN(C)CCN(Cc1ccccc1)C(=O)C1CCN(c2ncnc3c2nc2n3CCCCC2)CC1	0	0	0	0	?	0
C[C@]12c3[nH]c4ccccc4c3CCN1C(=O)C(CC(=O)NCCC1=CCCCC1)C[C@@H]2C(=O)N1CCCCC1 (stereo partly drawn)	0	0	0	0	0	0
O=C(COc1ccccc1F)Nc1ccc2nc(SCCOc3ccccc3)sc2c1	0	?	-	0	-	-
COc1nc(NCc2cccnc2)nc(NC2CCCCC2)n1	0	0	-	0	0	0
Cc1ccc(NC(=O)CN2C(=O)NC3(CCCC3)C2=O)nc1	-	0	0	0	0	0
COc1ccc(-c2nc(-c3ccccc3)c(-c3ccc(F)cc3)[nH]2)c(OC)c1C	-	20.6µM	-	?	-	-
CCOc1cc(NS(=O)(=O)c2ccccc2)c(OCC)cc1NC(=O)c1ccco1	0	?	0	26µM	0	0
O=S(=O)(NCc1ccccc1Cl)c1ccc(-n2cnnn2)cc1	-	0	0	0	0	0
CC1CNCCN1S(=O)(=O)c1cccc2cnccc12 (stereo not drawn)	0	?	0	15µM!	-91!	0
COC(=O)c1ccc2nc(-c3ccc4c(c3)OCO4)cn2c1	0	0	0	0	0	0
COC(=O)c1cnn(-c2ccccc2)c1C(OC)OC	0	0	0	0	0	0
COc1cc(C(O)c2nc(-c3ccc(C)c(C)c3)cs2)ccc1F (stereo not drawn)	-	?	0	?	0	0
COC(=O)[C@@]1(Cc2ccc(F)cc2)[C@H]2c3cc(C(=O)N4CCCC4)n(C)c3C[C@H]2CN1C(=O)c1ccccc1	-	23.1µM	0	16.4µM	-53.6	0
O=C(Nc1cccc(C(=O)Nc2ccccc2F)c1)c1ccccc1	-	?	0	23.1µM	0	0
O=C(c1ccco1)N1CCCN(Cc2nc(Cc3ccccc3)no2)CC1	0	0	0	0	0	0
